Bioassay records (PubChem)
POLI inh: qHTS for Inhibitors of Polymerase Iota; DNA polymerase iota (Homo sapiens), Q9UNA4; Pol iota fluorescent replication assay, 10 min; Potency, µM (series often up to 115 µM), actives largely listed as inhibitors; hit rate 1% among 390,000
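Pol iota at 10 nM preincubated 15 min with compounds at room temperature; reaction started with fluorescent substrate, 50 nM final. Fluorescence read kinetically at 0 and 10 min; buffer-only wells as negative control.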
Pol kappa inh: qHTS for Inhibitors of Polymerase Kappa | hit rate 0.53% among 400,000 | DNA polymerase kappa (Homo sapiens), Q9UBT6 | purified Pol kappa, fluorescent DNA synthesis assay, 10 min | Potency, µM (series often up to 107 µM), usual class: inhibitors
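Kinetic fluorescence screen: compound preincubated 15 min RT with 10 nM enzyme; 50 nM substrate (final) initiates; reads at 0/10 min.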
POLH inh: qHTS for Inhibitors of Polymerase Eta; hit rate 1.2% among 390,000; DNA polymerase eta (Homo sapiens), Q9Y253; Potency, µM (titrated, usually from 114 µM), most hits filed as inhibitors; recombinant Pol eta, fluorescent DNA replication assay; AID 588591, 2011
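Pol eta (10 nM) was preincubated with compounds for 15 min at room temperature, after which fluorescent replication substrate (50 nM final) was added to start the reaction. Fluorescence was read kinetically at 0 and 10 min.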
WRN inhibitor: qHTS for Inhibitors of WRN Helicase; Bifunctional 3'-5' exonuclease/ATP-dependent helicase WRN (Homo sapiens), Q14191; WRN helicase unwinding, fluorescent forked duplex, kinetic; hit rate 0.46% among 360,000; Potency, µM (highest dose often 114 µM), actives largely listed as inhibitors; note: nearly all actives have a fitted effect of over 55% in size
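WRN at 20 nM final preincubated with compound 15 min at room temperature; reaction started with 100 nM fluorophore/quencher forked duplex oligonucleotide and 2 mM ATP final. Unwinding followed kinetically by red fluorescence (ex 525, em 598 nm).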
POLB inh: qHTS Assay for Inhibitors of DNA Polymerase Beta; P06746; Pol beta primer extension/strand displacement, fluorescence kinetic; Potency, µM (series often up to 114 µM), usual class: inhibitors; hit rate 1.3% among 340,000; AID 485314, 2010
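Pol beta (10 nM) and compounds were preincubated 15 min at room temperature, then 50 nM substrate (final) started primer extension/strand displacement. Reads were taken at 0 and 10 min; concentration-response data were fitted to a four-parameter Hill equation.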
FEN1 inh: qHTS Assay for the Inhibitors of Human Flap endonuclease 1 (FEN1); P39748; Recombinant FEN1 flap cleavage, fluorescence, 15 min; Potency, µM (titrated, usually from 114 µM), most hits filed as inhibitors; hit rate 0.35% among 390,000; AID 588795, 2011; note: nearly all actives have a fitted effect of over 65% in size
Target sequence (P39748 whole entry, looked up): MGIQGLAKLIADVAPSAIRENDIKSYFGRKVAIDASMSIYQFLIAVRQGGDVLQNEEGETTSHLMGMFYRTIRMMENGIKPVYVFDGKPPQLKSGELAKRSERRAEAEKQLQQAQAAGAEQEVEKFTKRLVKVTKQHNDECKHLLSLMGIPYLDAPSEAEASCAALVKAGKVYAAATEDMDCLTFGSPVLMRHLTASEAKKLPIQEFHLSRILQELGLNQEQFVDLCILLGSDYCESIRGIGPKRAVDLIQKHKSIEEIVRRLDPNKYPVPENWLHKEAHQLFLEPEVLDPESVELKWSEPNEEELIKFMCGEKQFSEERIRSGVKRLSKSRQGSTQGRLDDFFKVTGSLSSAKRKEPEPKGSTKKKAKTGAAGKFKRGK
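Read-out was taken twice, immediately and after 15 min, following addition of 50 nM substrate to 10 nM FEN1 that had sat with test compound for 15 min at room temperature. Curves came from a four-parameter Hill model.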
Numbers stand for hits; . = inactive; ? = inconclusive; / = not tested or not shown; ! = a repeat was not active; [ ] = remark or other dose. The list is not random: actives were taken first. Their share in the collection is about 2.4%. Calls come from the whole dose curve; as a rule, active = well fitted curve in the direction sought with a large enough effect; inconclusive = small, poorly fitted or top-dose-only effect, or another doubt; inactive = no such curve, though single readings can be large; an effect the other way counts as inactive or inconclusive.

SMILES | POLI inh | Pol kappa inh | POLH inh | WRN inhibitor | POLB inh | FEN1 inh
CCCc1ccc(O)c(N=Cc2cc(Br)cc(OCC)c2O)c1 | ? | . | . | ? | 20µM | .
O=C(COC(=O)/C=C/c1ccc(Br)o1)Nc1ccccc1F | / | / | / | / | 25.1µM | /
CC(OC(=O)c1ccccc1OCCOc1ccccc1)C(=O)Nc1ccc(Br)cc1 (configuration not stated) | . | . | / | / | / | .
CCCN1CNc2c(c(=O)[nH]c(=S)n2CCc2ccc(Cl)cc2)C1 | . | . | / | / | / | .
CCOC(=O)c1ccc(NC(=O)CC2Nc3cc(C)c(C)cc3NC2=O)cc1 (configuration not stated) | . | . | . | / | ? | .
CCN(CCC(=O)O)c1ccccc1 | . | . | . | . | . | .
COc1ccc(CCN(C)C(=O)COC(=O)/C=C/c2ccc(C)o2)cc1OC | 50.1µM | ? | ? | . | / | .
C#CCOCCOCCOCCNc1nc(N2CCN(C(=O)CCCCCCCCCCNC(=O)Cn3cc(C[C@@H](C)O)nn3)CC2)nc(N2CCN(C(=O)CCCCCCCCCCNC(=O)[C@@H]([C@H](C)CC)n3cc(CCCCCN)nn3)CC2)n1 | ? | . | 89µM | ? | / | ?
O=C(c1ccc2nc(-c3ccco3)c(-c3ccco3)nc2c1)N1CCN(c2ccccc2)CC1 | ? | . | . | . | 11µM | .
COc1cc2c(NC3CCN(C)CC3)nc(N3CCCCC3)nc2cc1OCCCN(C)C | 40µM | ? | / | / | / | 25µM
O=C(COc1ccc(/C=N/NC(=O)c2cc3ccccc3o2)cc1Br)Nc1ccccc1 | ? | . | 0.891µM | . | 5.62µM | ?
Cc1ncc(CO)c2c1Oc1nc(-c3ccccc3)nc(SCC(=O)N(C)c3ccccc3)c1C2 | / | / | / | / | 56µM | /
CCC(C)C(=O)OCC1(c2ccc(C)cc2OC(=O)C(C)C)CO1 (configuration not stated) | ? | . | . | . | 40µM | .
COc1ccc([C@]23Cc4c(ccc5ccccc45)C(O2)C2=C(CCCC2=O)O3)cc1 | / | / | / | / | .[22.9 µM] | /
Cc1ccc(NC(=O)c2oc3ccc(S(=O)(=O)N4CCC5(CC4)OCCO5)cc3c2C)c(C)c1 | . | . | . | / | . | .
CCOC(=O)CSc1nc2sc(C(=O)O)c(C)c2c(=O)[nH]1 | . | . | . | . | . | .
Oc1ccc(NCc2cccc(OCc3ccc(F)cc3)c2)cc1 | 22.4µM | . | . | . | . | ?
Cc1cccc(/C=N/NC(=O)c2cc(Br)ccc2OCc2ccccc2)n1 | ? | . | . | . | 45µM | .
COc1cccc(CNC(=O)CCn2cnc3ccccc3c2=O)c1 | ? | . | . | / | 14µM | .
CCOC(=O)c1c(S(=O)(=O)NCC(=O)N(C)c2ccc(C)cc2)c(C)n(C)c1C | . | . | 45µM | / | . | .
O=C(Nc1ccc(N2CCOCC2)cc1)Nc1ccc2nc(-c3ccco3)c(-c3ccco3)nc2c1 | . | . | . | . | 5µM | .
Cc1cc(=O)n2[nH]c(-c3ccsc3-n3c(C)ccc3C)cc2n1 | 7.9µM | 28µM | 7.9µM | ? | ? | ?
COc1ccc(-c2csc(Nc3ccc(S(=O)(=O)Nc4cc(OC)nc(OC)n4)cc3)n2)cc1 | . | . | 89µM | . | . | ?
COc1cc2nc(N3CCCCC3)nc(NC3CCN(C)CC3)c2cc1OC | . | . | / | / | / | ?
O=C(CCn1c(=O)c2sccc2n(CC(=O)NCc2ccco2)c1=O)NCc1ccccc1 | ? | . | . | . | . | .
Cc1cc(/C=C(\C#N)C(=O)Nc2ccccc2)c(C)n1-c1cccnc1 | . | . | . | . | . | .
c1cncc(-c2nn3c(Cn4nnc5ccccc54)nnc3s2)c1 | . | . | . | . | . | .
CCCC1Nc2ccc(C(=O)O)cc2C2C=CCC12 (configuration not stated) | 18µM | 35µM | 8.9µM | ? | 35µM | ?
O=C1C[C@H]2C=CCc3cccc(c32)CN1Cc1ccc(Br)cc1 | ? | . | / | / | / | .
CN(C)/C=C1/C(=O)N(c2ccc([N+](=O)[O-])cc2)N=C1c1ccccc1 | / | / | / | / | . | /
